Source: ChEMBL document CHEMBL3988442, “University of Dundee, Small-Polar-MMV Screening Library” (2021)
Hit rate of the full screen: of about 69,000 compounds, about 1,000 (1.4%) showed an effect of 50% or more. Many of the other results were omitted from the sample, so strong results are more common in it than they were.

Test system: Leishmania donovani
Experiment: Leishmania intramacrophage assay
Assay type: functional, organism-based
Design: scale not given: in the data most compounds retested in dose-response had high values

With Cc1ccc(C)c(NCc2nc3n(n2)CCCCC3)c1 as the molecule, how does the “Percent Effect” value (30.3 µM, […]) read?
The value was -6.245%.

With CSc1cccc(CN(C)C(=O)c2cccc(C3CCCNC3)c2)c1 (stereo not given) as the molecule, how does the “Percent Effect” value (30.3 µM, […]) read?
The value was 27.95%.

With CSc1cccc(CN(C)C(=O)c2ccc(C3CCCNC3)cc2)c1 (stereo not given) as the molecule, how does the “Percent Effect” value (30.3 µM, […]) read?
The value was 52.27%.

CN(Cc1ccc2c(c1)OCO2)C(=O)c1ccc(C2CCCNC2)cc1 (stereo not given) was tested. Which “Percent Effect” value (30.3 µM, […]) did it give?
The value was 4.185%.

With CC(C)NC(=O)c1noc2c1CN(Cc1cnn(C)c1)CC2 as the molecule, how does the “Percent Effect” value (30.3 µM, […]) read?
Its value is 0.4989%.

Cc1noc(C)c1C(=O)NCc1ccc(N2CCCCCC2)nc1 was tested. Which “Percent Effect” value (30 µM) did it give?
Its value is 36.14%.

CCc1[nH]c2c(CNc3cc(C)nc(NC)n3)cc(C)cc2c1C was tested. Which “Percent Effect” value (30.3 µM, […]) did it give?
Its value is 71.01%.

With CCc1[nH]c2c(CNc3cncc(C(=O)OC)n3)cc(C)cc2c1C as the molecule, how does the “Percent Effect” value (30.3 µM, […]) read?
Its value is -70.43%.

How did the “Percent Effect” value (30.3 µM, […]) turn out when CNc1nc(C)cc(NCc2cc(C)cc3c(C)c(C)[nH]c23)n1 was run?
The value was 35.88%.

How did the “Percent Effect” value (30.3 µM, […]) turn out when CCc1[nH]c2c(CNc3nc(C)cc(NC)n3)cc(C)cc2c1C was run?
Its value is 89.36%.

For CCc1[nH]c2c(CNc3nccc(N)n3)cc(C)cc2c1C, which “Percent Effect” value (30.3 µM, […]) is on record?
The value was 21.52%.

With CNc1cc(C)nc(NCc2cc(C)cc3c(C)c(C)[nH]c23)n1 as the molecule, how does the “Percent Effect” value (30.3 µM, […]) read?
The value was -40.33%.

Which “Percent Effect” value (30.3 µM, […]) does the source give for CC(C)c1ccc(S(=O)(=O)NC2CCN(CC(F)(F)F)C2)cc1 (stereo not given) here?
The value was 20.88%.

O=C(CC1CCCC1)N1CCCC1c1ccc(CN2CCOCC2)cn1 (stereo not given) was tested. Which “Percent Effect” value (30.3 µM, […]) did it give?
Its value is 7.793%.

With COc1ccccc1CN1C[C@@H](F)[C@@H](OCc2nc3ncccc3[nH]2)C1 as the molecule, how does the “Percent Effect” value (30.3 µM, […]) read?
The value was 33.82%.

Which “Percent Effect” value (30.3 µM, […]) does the source give for CCC(NC(=O)Cn1ccc(=O)n(C)c1=O)c1ccc(OC)cc1 (stereo not given) here?
The value was 24.09%.

How did the “Percent Effect” value (30.3 µM, […]) turn out when CCc1ocnc1C(=O)Nc1ccc2ccn(CCN(C)C)c2c1 was run?
Its value is -1.774%.

Which “Percent Effect” value (30.3 µM, […]) does the source give for COCC(=O)N1CCC2(CC1)CC(COC)N(Cc1ccccn1)C2.O=C(O)C(F)(F)F (stereo not given) here?
The value was 12.17%.

For COCC1CC2(CCN(Cc3nccs3)CC2)CN1Cc1ccccn1.O=C(O)C(F)(F)F.O=C(O)C(F)(F)F.O=C(O)C(F)(F)F (stereo not given), which “Percent Effect” value (30.3 µM, […]) is on record?
Its value is 50.9%.

With COCC1CC2(CCN(Cc3ccccn3)CC2)CN1c1ncccn1.O=C(O)C(F)(F)F.O=C(O)C(F)(F)F.O=C(O)C(F)(F)F (stereo not given) as the molecule, how does the “Percent Effect” value (30.3 µM, […]) read?
Its value is -16.53%.

With O=C(O)C(F)(F)F.O=C1CC[C@H]2[C@H](CCN2C(=O)C2CCOCC2)N1Cc1ccncc1 as the molecule, how does the “Percent Effect” value (30 µM, 30.03 µM) read?
Its value is 15.79%.

Which “Percent Effect” value (30 µM, 30.03 µM) does the source give for CS(=O)(=O)c1ccc(CNC(=O)N2CCC(c3ccccc3)CC2)cc1 here?
The value was -1.511%.

Cc1cc(CN2C[C@@H]3CN(C(=O)c4cccn4C)CCO[C@@H]3C2)no1.O=C(O)C(F)(F)F was tested. Which “Percent Effect” value (30.3 µM, […]) did it give?
The value was 11.08%.

Which “Percent Effect” value (30.3 µM, […]) does the source give for Cn1cccc1C(=O)N1CCO[C@@H]2CN(Cc3ccco3)C[C@@H]2C1 here?
The value was 19.73%.

Cn1cc(CN2C[C@@H]3CN(C(=O)c4cccn4C)CCO[C@@H]3C2)cn1 was tested. Which “Percent Effect” value (30.3 µM, […]) did it give?
Its value is 58.31%.

How did the “Percent Effect” value (30.3 µM, […]) turn out when COCC1CN(CC2CC2)Cc2nn(CC3CC3)cc21.O=C(O)C(F)(F)F (stereo not given) was run?
The value was 8.658%.

O=C1OCCN1CCOc1nc(-c2ccccc2Cl)no1 was tested. Which “Percent Effect” value (30 µM, 30.03 µM) did it give?
Its value is 4.618%.

For CC(C(=O)Nc1ccc(Cl)cn1)n1ccc(C(F)(F)F)n1 (stereo not given), which “Percent Effect” value (30.3 µM, […]) is on record?
Its value is 46.39%.

Cc1ccc(NC(=O)C(C)n2ccc(C(F)(F)F)n2)nc1 (stereo not given) was tested. Which “Percent Effect” value (30.3 µM, […]) did it give?
The value was 38.05%.

For Cc1cnc(NC(=O)C(C)n2ccc(C(F)(F)F)n2)s1 (stereo not given), which “Percent Effect” value (30.3 µM, […]) is on record?
Its value is 59.23%.

For Cc1cc(C(=O)N2CCCCC2C)ccc1NC(=O)N1CCOCC1 (stereo not given), which “Percent Effect” value (30 µM) is on record?
The value was 22%.

How did the “Percent Effect” value (30.3 µM, […]) turn out when O=C(O)C(F)(F)F.c1cnc(N2Cc3nccn3CC(COc3cccnc3)C2)nc1 (stereo not given) was run?
Its value is 5.012%.

How did the “Percent Effect” value (30.3 µM, […]) turn out when CN(C)c1ncc(-c2cncn2CCc2ccc3c(c2)OCCO3)cn1.Cl was run?
Its value is 20.21%.

Cc1cccc(C2(C(=O)NCCCn3cccn3)CC2)c1 was tested. Which “Percent Effect” value (30 µM, 30.03 µM) did it give?
Its value is 17.4%.

With Cc1ccc(C(C(=O)NCCN2CCC(CO)CC2)N(C)C)cc1 (stereo not given) as the molecule, how does the “Percent Effect” value (30.3 µM, […]) read?
Its value is 25.71%.

For Cc1ccc(C)c(C(=O)N2CCOC(CCN(C)C)C2)c1 (stereo not given), which “Percent Effect” value (30.3 µM, […]) is on record?
Its value is 10.51%.

Cc1ccc(C(CCNCCN(C)C)C2CCOC(C)(C)C2)cc1.O=C(O)C(=O)O (stereo not given) was tested. Which “Percent Effect” value (30.3 µM, […]) did it give?
The value was 99.98%.

Which “Percent Effect” value (30.3 µM, […]) does the source give for CCN(CC)CCCNCC1CCOC(C)(C)C1 (stereo not given) here?
Its value is 15.48%.

How did the “Percent Effect” value (30.3 µM, […]) turn out when COCCn1ccc2cc(C(=O)NC3CCOC(C)(C)C3)ccc21 (stereo not given) was run?
The value was 4.385%.

Which “Percent Effect” value (30.3 µM, […]) does the source give for Cc1ccc(C(CCNCCCN(C)C)C2CCOC(C)(C)C2)cc1.O=C(O)C(=O)O (stereo not given) here?
The value was 85.22%.

With CCc1noc(C(C)N2CCC(C)CC2)n1 (stereo not given) as the molecule, how does the “Percent Effect” value (30 µM) read?
Its value is 28.8%.

For Cn1nc(COc2cccnc2)c2c1CCN(c1cnccn1)C2.O=CO.O=CO, which “Percent Effect” value (30 µM, 30.03 µM) is on record?
The value was -2.364%.

For CCCn1nc(C)c(C(=O)N(C)[C@@H]2CC[C@@H](OC)[C@@H]2O)c1C, which “Percent Effect” value (30.3 µM, […]) is on record?
Its value is 19.04%.

With CC(C(=O)Nc1ccc(N2CCCC2)nc1)n1cccn1 (stereo not given) as the molecule, how does the “Percent Effect” value (30 µM) read?
The value was 19.04%.

How did the “Percent Effect” value (30.3 µM, […]) turn out when Cc1noc(C)c1CCCNC(=O)C1CCN(C(C)C)CC1 was run?
The value was 24.48%.

With Cc1nc2cc(CNC(=O)C3CC(=O)N(C4CCCC4)C3)ccc2n1C (stereo not given) as the molecule, how does the “Percent Effect” value (30.3 µM, […]) read?
Its value is 2.689%.

Cc1nc2cc(CNC(=O)C3CC(=O)N(CCN(C)C)C3)ccc2n1C (stereo not given) was tested. Which “Percent Effect” value (30.3 µM, […]) did it give?
The value was 7.725%.

Which “Percent Effect” value (30.3 µM, […]) does the source give for CCN1CC(C(=O)NCc2ccc3c(c2)nc(C)n3C)CCC1=O (stereo not given) here?
The value was 73.45%.

How did the “Percent Effect” value (30.3 µM, […]) turn out when CC(C)c1cc(C(=O)O)nc2[nH]c(=O)[nH]c(=O)c12 was run?
The value was -5.63%.

Which “Percent Effect” value (30 µM) does the source give for CCCc1nc(CN2CCCN(Cc3nccn3C)CC2)no1 here?
Its value is 36.47%.
